“And” between values parts separate entries of the source, which are not always exact repeats. Identical values can stand only once. Inconclusive results are not listed. Entries that show only a call come without a potency. A structure can be active in one record and inactive in another. The source made the active and inactive calls. The call rests on the fitted dose curve; in most records, active means well fitted inhibition curve with a large enough effect; inconclusive means small, poorly fitted or top-dose-only effect; inactive means no such curve, though single readings can be large or run the other way.
Potency means the concentration at half of the fitted maximal effect.

The nature of this assay: NS1 protein of Zika virus - qHTS assay to identify small molecule inhibitors in human HEK 293 cells (AID 1347053). Further: nearly all actives have a fitted effect of over 55% in size. Particulars: HEK293 ZIKV MR766 infection, NS1 TR-FRET, 24 h; series mostly up to 46.1 µM. The text has this:
National Center for Advancing Translational Sciences [NCATS]
Johns Hopkins University School of Medicine
The non-structural 1 (NS1) protein of zika virus is known to associate with the viral replication complex. This cell-based TR-FRET ZIKV NS-1 assay measures the increased NS-1 protein in human HEK 293 cells after a 24-hour Zika virus infection by a TR-FRET assay readout. A decrease in the Time-resolved fluorescence energy transfer (TR-FRET) signal in this assay by small molecule treatment indicates an inhibitory effect of the small molecule on the expression of Zika virus NS1 correlating with Zika virus replication.
HEK 293 cells were cultured in EMEM (ATCC, Cat. # 30-2003) medium with 10% fetal bovine serum (GE healthcare Life Sciences, Cat. # SH30071.03), and 1% Pen/Strep (Gibco, Cat. # 15140-122). Cells were seeded in the assay plate and incubated at 37 C with 5% CO2 for 20 hours. Compounds were added to cells and incubated for one hour before addition of ZIKV MR766 strain solution to cells (MOI = 0.5). After an incubation at 37 C for 24 hours, the reagent mixture of TR-FRET ZIKV NS1 assay using two anti-ZIKV NS1 antibodies was added to assay plates. The TR-FRET signals in assay plates were measured using an Envision plate reader (PerkinElmer). Data were normalized by using the cell-containing wells without ZIKV as a negative control (0% NS-1) and wells containing ZIKV infected cells as a positive control (100% NS-1 level).
Background: Quantitative high-throughput screening tests each substance at several concentrations.
On to `NC12CC3CC(CC(C3)C1)C2`, for which the Potency entry was “inactive”.
The entry for `O=c1[nH]cc(F)c(=O)[nH]1` is “inactive”; for `COc1ccc2c(c1)c(CC(=O)O)c(C)n2C(=O)c1ccc(Cl)cc1` it is “inactive”.
As for `COc1ccccc1OCC(O)CN1CCN(CC(=O)Nc2c(C)cccc2C)CC1` (stereo not given), the Potency entry is “inactive”.
With `CN1C2CCC1CC(OC(=O)C(CO)c1ccccc1)C2` (stereo not given), the Potency result is “inactive”.
As for `NC(=O)NO`, the Potency entry is “inactive”.
The entry for `COc1ccc2[nH]cc(CCNC(C)=O)c2c1` is “inactive”; for `CC(C(=O)O)c1cccc(C(=O)c2ccccc2)c1` (stereo not given) it is “inactive”.
The figure for `CCCCc1oc2ccccc2c1C(=O)c1cc(I)c(OCCN(CC)CC)c(I)c1` is 29.6 µM (active) and inactive; for `CC(CCc1ccc(O)cc1)NCCc1ccc(O)c(O)c1` (stereo not given) it is “inactive”; for `NCCc1cnc[nH]1` it is “inactive”.
Regarding `Cc1ccc(C(=O)Nc2ccc(S(=O)(=O)O)c3cc(S(=O)(=O)O)cc(S(=O)(=O)O)c23)cc1NC(=O)c1cccc(NC(=O)Nc2cccc(C(=O)Nc3cc(C(=O)Nc4ccc(S(=O)(=O)O)c5cc(S(=O)(=O)O)cc(S(=O)(=O)O)c45)ccc3C)c2)c1`, the Potency result is “inactive”.
The entry for `O=C(Nc1ccc([N+](=O)[O-])cc1Cl)c1cc(Cl)ccc1O` is “inactive and 1.48 µM (active)”; for `CC12CC3CC(C)(C1)CC(N)(C3)C2` it is “inactive”; for `Cc1cn([C@H]2C[C@H](N=[N+]=[N-])[C@@H](CO)O2)c(=O)[nH]c1=O` it is “inactive”.
For `CN1CCC(=C2c3ccccc3C=Cc3ccccc32)CC1`, the Potency entry is “inactive”.
With `CCc1cccc2c3c([nH]c12)C(CC)(CC(=O)O)OCC3` (stereo not given), the Potency result was “inactive”.
For the molecule `CC#C[C@]1(O)CC[C@H]2[C@@H]3CCC4=CC(=O)CCC4=C3[C@@H](c3ccc(N(C)C)cc3)C[C@@]21C`, the Potency entry was “inactive”.
In the case of `Clc1ccccc1C(c1ccccc1)(c1ccccc1)n1ccnc1`, the Potency entry was “inactive”.
For the molecule `CC1(CN2CCC(n3c(=O)[nH]c4ccccc43)CC2)OCc2ccccc2-n2cccc21` (stereo not given), the Potency result is “inactive”.
Turning to `CS(=O)(=O)CCNCc1ccc(-c2ccc3ncnc(Nc4ccc(OCc5cccc(F)c5)c(Cl)c4)c3c2)o1`, the Potency result was “inactive”.
As to `COc1cc2nc(N(C)CCCNC(=O)C3CCCO3)nc(N)c2cc1OC` (stereo not given), the Potency result was “inactive”.
As for `N[C@@H](Cc1c[nH]c2ccc(O)cc12)C(=O)O`, the Potency result was “inactive”.
As for `O=C(c1ccc(OCCN2CCCCC2)cc1)c1c(-c2ccc(O)cc2)sc2cc(O)ccc12`, the entry is “inactive”.
Consider `CC1(C)O[C@H]2CC(=O)OC[C@]23[C@H]2CC[C@@]4(C)[C@H](c5ccoc5)OC(=O)[C@H]5O[C@]54[C@]2(C)C(=O)C[C@@H]13`, for which the Potency entry is “inactive”.
`Cc1cc(C(C)(C)C)cc(C)c1CC1=NCCN1`: the Potency entry is “inactive”.
As to `COc1cc2c(c(OC)c1OC)-c1ccc(OC)c(=O)cc1[C@@H](NC(C)=O)CC2`, the Potency result was “inactive”.
As for `COc1cc2nc(N3CCN(C(=O)c4ccco4)CC3)nc(N)c2cc1OC`, the figure is 9.35 µM (active).
With `CC[N+](CC)(CC)CCOc1cccc(OCC[N+](CC)(CC)CC)c1OCC[N+](CC)(CC)CC`, the Potency entry is “inactive”.
As for `CN(C)CCCN1c2ccccc2CCc2ccc(Cl)cc21`, the entry is “inactive”.
Turning to `CN1C(C(=O)Nc2ccccn2)=C(O)c2ccccc2S1(=O)=O`, the Potency result was “inactive”.
For `Clc1ccc2c(c1)C(N1CCNCC1)=Nc1ccccc1O2`, the Potency entry was “inactive”.
As for `COc1ccc(CCN(C)CCCC(C#N)(c2ccc(OC)c(OC)c2)C(C)C)cc1OC` (stereo not given), the Potency entry is “inactive”.
Take `COC(=O)Nc1nc2ccc(C(=O)c3cccs3)cc2[nH]1`: the Potency is 235 nM (active) and inactive.
The entry for `CC1COc2c(N3CCN(C)CC3)c(F)cc3c(=O)c(C(=O)O)cn1c23` (stereo not given) is “inactive”; for `CN1CCN(C2=Nc3cc(Cl)ccc3Nc3ccccc32)CC1` it is “inactive”.
For the molecule `CC(COc1ccccc1)N(CCCl)Cc1ccccc1` (stereo not given), the Potency entry is “inactive”.
As for `CC[C@@]1(O)C(=O)OCc2c1cc1n(c2=O)Cc2cc3c(CN(C)C)c(O)ccc3nc2-1`, the Potency result is “inactive and 41.8 nM (active)”.
As to `CN1CCN2c3ccccc3Cc3ccccc3C2C1` (stereo not given), the Potency result is “inactive”.
The entry for `CN(C)CCC=C1c2ccccc2C=Cc2ccccc21` is “inactive”.

Values taken from PubChem BioAssay (NCATS).
